# Results filed as inconclusive are left out. The source made the active and inactive calls. The calls were made as follows, unless noted: active = hit-call score of the fitted dose curve at least 0.9, where 1 is the maximum; inconclusive = response in the unintended direction; inactive = score below 0.9.
# Legend:
# [1] = TOX21_p53_BLA_p2_viability: Viability Assessment in the Tox21 HCT-116 p53 Agonism Beta-lactamase Assay, Phase 2 (AID 2283591);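 also: actives lower the ATP signal meaning cytotoxicity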
# How it was run: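 Cytotoxicity readout: CellTiter-Glo ATP luminescence, 30 min at room temperature, after the beta-lactamase read. Cells were HCT116 exposed 16 h at 37C to compounds pin-transferred at 217-fold dilution from DMSO stocks.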
# [2] = biological target: Cellular tumor antigen p53 (Homo sapiens) (UniProt P04637); test: TOX21_p53_BLA_p2_ratio: Tox21 HCT-116 p53 Agonism Beta-lactamase Assay, Ratio, Phase 2 (AID 2283592)
# Sequence of Cellular tumor antigen p53 (Homo sapiens) (P04637 whole entry, looked up): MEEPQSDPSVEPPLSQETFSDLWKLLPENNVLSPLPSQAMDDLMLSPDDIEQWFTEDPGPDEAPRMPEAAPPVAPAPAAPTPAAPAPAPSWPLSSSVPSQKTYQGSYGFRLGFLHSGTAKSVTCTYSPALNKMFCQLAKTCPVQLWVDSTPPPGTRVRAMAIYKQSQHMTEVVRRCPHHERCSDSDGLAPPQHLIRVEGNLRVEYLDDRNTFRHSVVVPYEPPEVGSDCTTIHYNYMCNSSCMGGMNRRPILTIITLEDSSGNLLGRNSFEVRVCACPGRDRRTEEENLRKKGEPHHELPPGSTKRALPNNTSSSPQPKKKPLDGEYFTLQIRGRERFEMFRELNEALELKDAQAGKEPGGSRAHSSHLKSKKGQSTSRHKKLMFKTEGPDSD
# How it was run: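 First, HCT116 reporter cells settle for 5 h at 37C. Next, DMSO compound solutions are pinned in (217-fold dilution) and left 16 h. Finally, CCF4-AM substrate is loaded 2 h at room temperature and the 460/530 nm ratio read.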
# [3] = TOX21_p53_BLA_p4_viability: Viability Assessment in the Tox21 HCT-116 p53 Agonism Beta-lactamase Assay, Phase 4 (AID 2283597);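 also: hits lower the luminescence signal meaning cytotoxicity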
# How it was run: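 4000 HCT116 cells per well; 5 h attachment; compounds from DMSO, 217-fold dilution; 16 h at 37C. Then CCF4-AM, 2 h RT, followed by CellTiter-Glo, 30 min RT, luminescence. Decrease = cytotoxicity.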
# [4] = biological target: Cellular tumor antigen p53 (Homo sapiens) (UniProt P04637); test: TOX21_p53_BLA_p5_ratio: Tox21 HCT-116 p53 Agonism Beta-lactamase Assay, Ratio, Phase 5 (AID 2283599)
# How it was run: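 Beta-lactamase reporter ratio (blue 460 nm over green 530 nm, 405 nm excitation) after 2 h CCF4-AM loading, in HCT-116 cells exposed 16 h at 37 C to compounds pinned at 217-fold dilution. Increases relative to DMSO baseline scored.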
# [5] = biological target: Cellular tumor antigen p53 (Homo sapiens) (UniProt P04637); test: TOX21_p53_BLA_p3_ratio: Tox21 HCT-116 p53 Agonism Beta-lactamase Assay, Ratio, Phase 3 (AID 2283596)
# How it was run: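 Cells were seeded at 4000/well, rested 5 h at 37C, then dosed with DMSO compound solutions (217-fold dilution) for 16 h. CCF4-AM substrate was loaded for 2 h at room temperature, and the 460/530 nm emission ratio was fitted for gain of signal versus DMSO.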
# [6] = biological target: Cellular tumor antigen p53 (Homo sapiens) (UniProt P04637); test: TOX21_p53_BLA_p4_ratio: Tox21 HCT-116 p53 Agonism Beta-lactamase Assay, Ratio, Phase 4 (AID 2283601)
# How it was run: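 Signal is the blue/green (460nm/530nm) ratio of cleaved versus uncleaved CCF4-AM substrate, read after 2 h substrate loading. Cells were HCT116 carrying the p53-responsive beta-lactamase reporter, dosed 16 h at 37C, 5% CO2; CellTiter-Glo measured in parallel.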
# [7] = tested on: Brachyury (BRA) Protein Expression, Deisenroth Lab, TBXT (gene 6862); test: CCTE_Deisenroth_DEVTOX-GLR_legacy_Bra: (Legacy) CCTE's DevTox GLR-Endo Assay Evaluation of Brachyury (BRA) Protein Expression, Deisenroth Lab (AID 2284329; active = hit-call score of the fitted dose curve at least 0.9, where 1 is the maximum; inactive = score below 0.9)
# How it was run: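 Percent Bra-positive cells, scored by high-content imaging against a threshold of 5x BMAD over the undifferentiated control median, with the 0.2% DMSO median subtracted. RUES2-GLR cultures were dosed twice at 24 h intervals across a 48 h differentiation, at 1 nM–200 uM in ten steps, with n=4 replicates.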
# [8] = CCTE_Deisenroth_DEVTOX-GLR_legacy_CellCount: (Legacy) Viability Assessment in CCTE's DevTox GLR-Endo Assay, Deisenroth Lab (AID 2284331; active = hit-call score of the fitted dose curve at least 0.9, where 1 is the maximum; inactive = score below 0.9); details: actives raise or lower the signal
# How it was run: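 Nuclei count by fluorescence high-content imaging (5 fields/well) after 48 h differentiation of RUES2-GLR cells. Two exposures, 24 h apart; 1 nM - 200 uM series; n=4. Bidirectional fit vs DMSO.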
# [9] = tested on: SRY-box transcription factor 2 (SOX2) Protein Expression, Deisenroth Lab, SOX2 (gene 6657); test: CCTE_Deisenroth_DEVTOX-GLR_legacy_Sox2: (Legacy) CCTE's DevTox GLR-Endo Assay Evaluation of SRY-box transcription factor 2 (SOX2) Protein Expression, Deisenroth Lab (AID 2284346; active = hit-call score of the fitted dose curve at least 0.9, where 1 is the maximum; inactive = score below 0.9)
# How it was run: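 Percent Sox2-positive cells was scored by high-content imaging of 5 fields per well. Positivity cutoff was 5x BMAD over the directed endoderm control, and the DMSO median was subtracted. Cells were RUES2-GLR, dosed twice at 24-h intervals over 48 h of differentiation (1 nM-200 uM).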
# [10] = tested on: Brachyury (BRA) Protein Expression, TBXT (gene 6862); test: CCTE_Deisenroth_DEVTOX-GLR_Endo_BRA: CCTE's DevTox GLR-Endo Assay Evaluation of Brachyury (BRA) Protein Expression, Deisenroth Lab (AID 2284417; active = hit-call score of the fitted dose curve at least 0.9, where 1 is the maximum; inactive = score below 0.9)
# How it was run: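 RUES2-GLR human pluripotent cells, seeded 24 h, then differentiated 48 h in defined media with two chemical exposures 24 h apart (10-point series, 1 nM - 200 uM). Fixed, nuclear-stained, imaged; endpoint is percent BRA+ cells minus 0.2% DMSO control.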
# [11] = CCTE_Deisenroth_DEVTOX-GLR_Endo_CellCount: Viability Assessment in CCTE's DevTox GLR-Endo Assay, Deisenroth Lab (AID 2284420; active = hit-call score of the fitted dose curve at least 0.9, where 1 is the maximum; inactive = score below 0.9)
# How it was run: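 RUES2-GLR pluripotent cells seeded 24 h, then differentiated 48 h in defined media with two chemical exposures 24 h apart. Nuclei counted by high-content imaging; 10-point 1 nM–200 uM series; percent change versus 0.2% DMSO.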
# [12] = tested on: SRY-box transcription factor 17 (SOX17) Protein Expression, Deisenroth Lab, SOX17 (gene 64321); test: CCTE_Deisenroth_DEVTOX-GLR_Pluri_SOX17: CCTE's DevTox GLR-Pluri Assay Evaluation of SRY-box transcription factor 17 (SOX17) Protein Expression, Deisenroth Lab (AID 2284427)
# How it was run: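 RUES2-GLR pluripotent cells were induced toward endoderm over 48 h and received two compound doses 24 h apart, in a 10-point series from 1 nM to 200 uM. The percentage of SOX17+ cells among total cells was measured by high-content imaging and reported minus the 0.2% DMSO control.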
# [13] = TOX21_p53_BLA_p5_viability: Viability Assessment in the Tox21 HCT-116 p53 Agonism Beta-lactamase Assay, Phase 5 (AID 2283600)
# How it was run: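 Decreased CellTiter-Glo luminescence denotes lost viability. Exposure: 16 h at 37C, 5% CO2, with compounds from DMSO stocks diluted 217-fold in wells of 4000 cells.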
# [14] = biological target: PGR (gene 5241) (UniProt P06401); test: TOX21_PR_BLA_Followup_Agonist_ratio: Tox21 HEK293 Progesterone Receptor (PR) Agonism Beta-lactamase Follow-Up Assay, Ratio (AID 2283933)
# Sequence of PGR (gene 5241) (P06401 whole entry, looked up): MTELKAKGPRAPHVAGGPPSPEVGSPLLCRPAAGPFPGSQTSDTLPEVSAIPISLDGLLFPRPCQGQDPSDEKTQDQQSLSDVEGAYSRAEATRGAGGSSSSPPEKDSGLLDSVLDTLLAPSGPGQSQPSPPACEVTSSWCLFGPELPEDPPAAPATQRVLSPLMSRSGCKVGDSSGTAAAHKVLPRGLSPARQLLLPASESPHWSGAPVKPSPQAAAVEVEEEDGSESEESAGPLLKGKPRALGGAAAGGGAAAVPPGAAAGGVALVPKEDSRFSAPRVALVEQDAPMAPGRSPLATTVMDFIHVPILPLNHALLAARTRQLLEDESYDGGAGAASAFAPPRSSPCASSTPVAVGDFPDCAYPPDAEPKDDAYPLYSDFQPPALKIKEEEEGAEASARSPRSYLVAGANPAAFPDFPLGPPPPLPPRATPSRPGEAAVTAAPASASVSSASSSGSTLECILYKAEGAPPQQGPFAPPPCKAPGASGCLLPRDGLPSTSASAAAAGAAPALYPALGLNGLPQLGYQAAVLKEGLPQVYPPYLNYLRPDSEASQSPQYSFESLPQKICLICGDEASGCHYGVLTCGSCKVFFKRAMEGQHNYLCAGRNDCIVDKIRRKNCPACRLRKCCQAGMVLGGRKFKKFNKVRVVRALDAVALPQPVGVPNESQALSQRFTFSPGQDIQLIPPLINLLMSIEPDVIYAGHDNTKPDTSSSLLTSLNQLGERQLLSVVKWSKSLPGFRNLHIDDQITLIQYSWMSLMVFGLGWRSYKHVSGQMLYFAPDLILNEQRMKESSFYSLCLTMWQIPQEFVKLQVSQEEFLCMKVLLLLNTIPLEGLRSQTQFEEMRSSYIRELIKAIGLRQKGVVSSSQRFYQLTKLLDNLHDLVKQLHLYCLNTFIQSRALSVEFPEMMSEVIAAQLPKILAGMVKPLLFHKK
# How it was run: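 Beta-lactamase reporter readout: ratio of cleaved (ch2) to uncleaved (ch1) substrate after 2 h room-temperature loading, following 16 h compound exposure at 37C. Cells were PR-UAS-bla HEK293T in 2% charcoal-stripped FBS medium. Viability was multiplexed by CellTiter-Glo.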
# [15] = biological target: PGR (gene 5241) (UniProt P06401); test: TOX21_PR_BLA_Followup_Antagonist_ratio: Tox21 HEK293 Progesterone Receptor (PR) Antagonism Beta-lactamase Follow-Up Assay, Ratio (AID 2283934);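 also: PR-UAS-bla HEK293T cells stimulated with 1 nM R5020 agonist for 16 hr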
# How it was run: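 Readout is the blue/green (ch2/ch1) substrate cleavage ratio after 2 hours at room temperature, following 16 hr co-treatment of PR-bla HEK293T cells with compound and 1nM promegestone. Multiplexed CellTiter-Glo viability flags cytotoxicity; DMSO baseline.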
# [16] = TOX21_PR_BLA_Followup_Agonist_viability: Viability Assessment in the Tox21 HEK293 Progesterone Receptor (PR) Agonism Beta-lactamase Follow-Up Assay (AID 2283935);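 also: signal loss means lower viability so actives are cytotoxic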
# How it was run: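 Run multiplexed with the beta-lactamase FRET read, this endpoint measures ATP by CellTiter-Glo luminescence (30 min, room temperature). PR-UAS-bla HEK293T cells received compound 6 hr after plating and were then incubated 16 hr at 37C in 2% stripped serum.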
# [17] = TOX21_PR_BLA_Followup_Antagonist_viability: Viability Assessment in the Tox21 HEK293 Progesterone Receptor (PR) Antagonism Beta-lactamase Follow-Up Assay (AID 2283936);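 also: cells exposed to compound with R5020 agonist for 16 h; hits lower the luminescence signal meaning cytotoxicity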
# How it was run: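 PR-UAS-bla HEK293T cells in medium with 2% charcoal-stripped FBS were treated with compounds plus R5020 for 16 hr at 37C. After the beta-lactamase read, CellTiter-Glo was added to the same wells and luminescence read after 30 min at room temperature.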
# [18] = biological target: PGR (gene 5241) (UniProt P06401); test: TOX21_PR_LUC_Followup_Antagonist: Tox21 HEK293 Progesterone Receptor (PR) Antagonism Luciferase Follow-Up Assay (AID 2283938);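 also: curve fitted upward as signal gain over DMSO baseline despite antagonist label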
# How it was run: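 HEK293-PR-A-luc cells, 3,000/well, preincubated 5 h at 37C before compound addition in DMSO; 16 h compound exposure at 37C. ONE-Glo luciferase luminescence read after 30 min at room temperature, fitted relative to DMSO baseline.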
# [19] = TOX21_PR_LUC_Followup_Antagonist_viability: Viability Assessment in the Tox21 HEK293 Progesterone Receptor (PR) Antagonism Luciferase Follow-Up Assay (AID 2283940)
# How it was run: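 Viability counter-readout: cellular ATP measured by luciferase luminescence after 16 h compound exposure at 37C of HEK293-PR-A-luc cells, which had been cultured in charcoal-stripped serum and seeded 5 h beforehand.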
# [20] = TOX21_PR_LUC_Followup_Agonist_viability: Viability Assessment in the Tox21 HEK293 Progesterone Receptor (PR) Agonism Luciferase Follow-Up Assay (AID 2283941);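 also: loss of signal means cytotoxicity so actives lower viability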
# How it was run: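 Cytotoxicity counter-readout in the PR-A luciferase reporter line HEK293, with 16 h compound exposure at 37C after cells were cultured in charcoal-stripped serum. Cellular ATP quantified by CellTiter-Glo luminescence.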
smiles,measurement,setting,value
CC[C@@H](C)[C@@H](N)C(=O)O,outcome,[1],inactive
same,outcome,[2],inactive
same,outcome,[3],inactive
same,outcome,[4],inactive
CC(C)c1ccccc1,outcome,[1],inactive
same,outcome,[2],inactive
same,outcome,[5],inactive
same,outcome,[4],inactive
same,outcome,[6],inactive
Nc1cccc2c1CN(C1CCC(=O)NC1=O)C2=O (stereo not given),outcome,[1],inactive
same,outcome,[2],inactive
same,outcome,[5],inactive
same,outcome,[4],inactive
same,outcome,[6],inactive
same,outcome,[7],inactive
same,AC50,[8],132 nM (active)
same,outcome,[9],inactive
same,AC50,[10],5.03 nM (active)
same,AC50,[11],132 nM (active)
same,outcome,[12],inactive
CC(C)CCCC(C)CCCC(C)CCCCC(C)CCCC(C)CCCC(C)C (stereo not given),outcome,[1],inactive
same,outcome,[2],inactive
same,outcome,[5],inactive
same,outcome,[13],inactive
same,outcome,[6],inactive
O=C(Cn1ccnc1[N+](=O)[O-])NCc1ccccc1,outcome,[1],inactive
same,outcome,[2],inactive
same,outcome,[5],inactive
same,outcome,[13],inactive
same,outcome,[6],inactive
O=C(NCC(O)CO)c1c(I)c(C(=O)NCC(O)CO)c(I)c(N(CCO)C(=O)CO)c1I (stereo not given),outcome,[1],inactive
same,outcome,[2],inactive
same,outcome,[5],inactive
same,outcome,[13],inactive
same,outcome,[6],inactive
O=C1c2ccccc2C(=O)C1c1ccc(Cl)cc1,outcome,[1],inactive
same,outcome,[2],inactive
same,outcome,[5],inactive
same,outcome,[13],inactive
CC(C)NC[C@@H](O)COc1ccc(CC(N)=O)cc1,outcome,[1],inactive
same,outcome,[2],inactive
same,outcome,[5],inactive
same,outcome,[6],inactive
CO[C@H]1O[C@H](CO)[C@@H](O)[C@H](O)[C@H]1O,outcome,[1],inactive
same,outcome,[2],inactive
same,outcome,[3],inactive
Cc1cc(C)c(NC(=O)C[C@H](CC(=O)O)c2cccc3ccccc23)c(C(=O)N2CCC3(CCCC3)CC2)c1,outcome,[1],inactive
same,outcome,[2],inactive
same,outcome,[5],inactive
same,outcome,[6],inactive
NC(CS)C(=O)O (stereo not given),outcome,[1],inactive
same,outcome,[2],inactive
same,outcome,[5],inactive
same,outcome,[6],inactive
CCn1c2ccccc2c2cc([N+](=O)[O-])ccc21,outcome,[1],inactive
same,outcome,[2],inactive
same,outcome,[5],inactive
same,outcome,[4],inactive
same,outcome,[6],inactive
same,outcome,[14],inactive
same,AC50,[15],6290 nM (active)
same,outcome,[16],inactive
same,outcome,[17],inactive
same,AC50,[18],8060 nM (active)
same,outcome,[19],inactive
same,outcome,[20],inactive
CCOC(=O)O[C@]1(C(=O)OCCl)CC[C@H]2[C@@H]3CCC4=CC(=O)C=C[C@]4(C)[C@H]3[C@@H](O)C[C@@]21C,outcome,[1],inactive
same,outcome,[2],inactive
same,outcome,[5],inactive
same,outcome,[6],inactive
COc1cccc(OC)c1C(=O)N[C@@H]1C(=O)N2[C@@H]1SC(C)(C)[C@@H]2C(=O)O,outcome,[1],inactive
same,outcome,[2],inactive
same,outcome,[5],inactive
same,outcome,[13],inactive
same,outcome,[6],inactive
NS(=O)(=O)c1ccccc1OC(F)(F)F,outcome,[1],inactive
same,outcome,[2],inactive
same,outcome,[5],inactive
same,outcome,[13],inactive
same,outcome,[6],inactive

# Source: PubChem BioAssay (EPA / NIEHS)
